Reference: PubChem BioAssay AID1863 (Southern Research Specialized Biocontainment Screening …, 2009)
Several values for one entry are separate records, joined by “and”; a condition that tells them apart may be missing. Equal values may be shown once. Screen size: about 300,000 compounds; about 480 (0.16%) were called active.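 The calls were made as follows: active = inhibition over 29.93%, a cutoff 3 SD above the screen mean, later confirmed by dose response; inconclusive = inhibition over 29.93% but no dose response follow-up; inactive = inhibition at most 29.93% or unconfirmed.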 These entries were drawn from the full list. Potency and affinity values are given separately.

assay: inhibitors of PhoP regulon expression, primary screen, Salmonella Typhimurium, GFP reporter (AID 1863);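 also: 0% = low Mg2+ inducing control and 100% = high Mg2+ repressing control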; conditions: S. Typhimurium PhoP-regulated promoter GFP reporter, 4 h; at 50 µM; stronger effect = higher value

inhibition, inactive:
Cc1ccc(S(=O)(=O)N/N=C2\C(=O)C3(C)CCC2C3(C)C)cc1 (stereo unspecified) 4.91%
COc1ccc(NS(=O)(=O)c2ccc(NC(=S)NC(=O)c3cccnc3)cc2)nn1 10.7%
COc1nccnc1NS(=O)(=O)c1ccc(NC(=S)NC(=O)c2cccnc2)cc1 36%
NC(=O)c1ccc(NC(=O)COc2coc(CN3CCc4ccccc4C3)cc2=O)cc1 6.56%
COc1cc(C(C[N+](=O)[O-])c2c(N)n(C)c(=O)n(C)c2=O)ccc1O (stereo unspecified) -4.81%
COc1ccccc1C(C[N+](=O)[O-])c1c(N)n(C)c(=O)n(C)c1=O (stereo unspecified) 2.03%
CC(C)OC(=O)CSc1nnc(CNc2cccc(Cl)c2)n1C -3.82%
CCSc1ccccc1C(=O)Nc1nc2ccccc2c(=O)[nH]1 2.88%
COc1cc2cccc(OC)c(=O)c2c(O)c1OC -3.95%
COc1cc2cccc(OC)c(=O)c2c(OC)c1OC -4.09%
Cc1ccc(-c2nn(-c3ccccc3)cc2C(=O)NCC(c2cccs2)N2CCOCC2)cc1 (stereo unspecified) -6.92%
CC(C)CCOP(=O)(c1ccc(N(C)C)cc1)C(O)c1c(Cl)cccc1Cl (stereo unspecified) -4.25%
COc1ccc([N+](=O)[O-])cc1NC(=O)C(C)OC(=O)C1CC(=O)N(Cc2ccco2)C1 (stereo unspecified) -5.1%
COC(=O)c1ccc(N2C(=O)CC(N3CCOCC3)C2=O)cc1 (stereo unspecified) 1.31%
O=C(NN=C1c2ccccc2-c2ccccc21)c1ccccn1 9.9%
COc1ccc2c(c1)C(=NNC(=O)c1ccccn1)c1cc(OC)ccc1-2 -4.06%
Cc1ccccc1CS(=O)(=O)c1ccc(C(=O)N2CCC(C)CC2)cc1[N+](=O)[O-] 1.32%
Cn1c2c(c(=O)n(C)c1=O)C(c1ccc(Br)cc1)Nc1ccccc1O2 (stereo unspecified) -10.1%
Cc1cc(C)n(C(C[N+](=O)[O-])c2ccc(Cl)cc2)n1 (stereo unspecified) 16.6%
Cc1ccc(C(C[N+](=O)[O-])n2nc(C)cc2C)cc1 (stereo unspecified) 4.29%
COc1ccc(-c2cc(C(=O)OCC(=O)NC(C)C)c3ccccc3n2)cc1 6.33%
COCCN(C(=O)COC(=O)c1ccc2c(c1)OCCO2)c1c(N)n(Cc2ccccc2)c(=O)[nH]c1=O 0.22%
CCOC(=O)C1CCCN(C(=O)c2ccc(-c3ccc([N+](=O)[O-])cc3)o2)C1 (stereo unspecified) 3.02%
CSc1ncccc1C(=O)Nc1nc2ccc(Oc3ccccc3)cc2s1 -15.8%
Cc1ccc2nc(N(CCCN(C)C)C(=O)CCc3ccccc3)sc2c1 -4.17%
CN(C)CCCN(C(=O)CCc1ccccc1)c1nc2ccc(Br)cc2s1 10.9%
C=CCN1CCN(C(=O)c2oc3ccccc3c2C)CC1 -3.66%
Cc1ccc(NC2CCCN(C(=O)c3cn(C)c4ccccc34)C2)cc1C (stereo unspecified) 0.88%
CC(C)C(=O)NC(c1cccs1)c1cc([N+](=O)[O-])c2cccnc2c1O (stereo unspecified) 2.63%
Cc1ccc(C(NC(=O)C(C)C)c2cc([N+](=O)[O-])c3cccnc3c2O)cc1 (stereo unspecified) 9.47%
CC(C)C(=O)NC(c1ccccc1)c1cc([N+](=O)[O-])c2cccnc2c1O (stereo unspecified) -2.27%
CC(=O)NC(c1ccccc1)c1cc([N+](=O)[O-])c2cccnc2c1O (stereo unspecified) 4.87%
CCCCC(=O)NC(c1cccs1)c1cc(Cl)c2cccnc2c1O (stereo unspecified) -0.21%
COc1cccc(C(NC(C)=O)c2ccc3cccnc3c2O)c1 (stereo unspecified) 9.73%
CCCC(=O)NC(c1cccs1)c1cc(Cl)c2cccnc2c1O (stereo unspecified) -5.84%
CC(=O)NC(c1ccc2ccccc2c1)c1ccc2cccnc2c1O (stereo unspecified) 56.5%
COc1cccc2cc(CC(=O)c3cc(C)ccc3C)c(=O)oc12 -3.13%
CCOc1ccc(NC(=O)CN(C)C(=O)c2ccc3nc(CC)c(CC)nc3c2)cc1OCC -9.1%
CC(C)C[C@H](NC(=O)c1nc[nH]c1C(=O)NCCCCCNC(=O)OC(C)(C)C)C(=O)OCc1ccccc1 -4.74%
Cc1ccc(S(=O)(=O)N2CCN(C(=O)CC(C)C)CC2)cc1 3.71%
Cc1ccc(NC(=O)Nc2ccon2)cc1Cl 0.2%
Clc1ccccc1CONc1ncnc2nonc12 -2.15%
CCC(C)(C)NC(=O)Cc1ccc(OC)c(OC)c1 -10.6%
O=Cc1c(F)cccc1N1CCCC1 8.32%
Cc1cccc(NC(=O)CC2(CC(=O)O)CCCC2)c1 -1.98%
Cc1ccc(C2N(c3ccc(Cl)cc3)C(=O)N3CCCN23)cc1 (stereo unspecified) -0.36%
CCOC(=O)COc1cc([N+](=O)[O-])cc2cccnc12 1.41%
O=[N+]([O-])c1cc2cccnc2c2ncccc12 -10.2%
CN(C)[C@@H]1C(=O)C(C(=O)NCN2CCCC2)=C(O)[C@@]2(O)C(=O)C3=C(O)c4c(O)cccc4[C@@](C)(O)C3CC12 (stereo partly specified) 1.32%
O=C1C(Oc2ccc(Cl)cc2)C(c2ccc3c(c2)OCO3)N1CC1CCCO1 (stereo unspecified) -1.66%
COc1ccc(-c2cc(C(F)(F)F)n3nc(C(=O)N4CCN5CCCC5C4)cc3n2)cc1OC (stereo unspecified) 8.34%
CN1C(=O)[C@@H]2[C@H](C1=O)[C@@H]1C(=O)Nc3ccccc3C(=O)N1[C@@H]2c1ccc(F)cc1 6.12%
CC1Cc2ccccc2N1C(=O)CSc1nnnn1-c1ccc2c(c1)OCCO2 (stereo unspecified) 4.49%
C#CCOCCOCCOCCNc1nc(N2CCN(C(=O)CCCCCCCCCCNC(=O)[C@H](CCCCN)n3cc(CCCC(=O)O)nn3)CC2)nc(N2CCN(C(=O)CCCCCCCCCCNC(=O)[C@H](CCCN=C(N)N)n3cc(C[C@@H](C)CC)nn3)CC2)n1 -5.84%
C#CCOCCOCCOCCNc1nc(N2CCN(C(=O)CCCCCCCCCCNC(=O)[C@H](CCCCN)n3cc(CCO)nn3)CC2)nc(N2CCN(C(=O)CCCCCCCCCCNC(=O)[C@H](CCCN=C(N)N)n3cc(C[C@@H](C)CC)nn3)CC2)n1 25.8%
C#CCOCCOCCOCCNc1nc(N2CCN(C(=O)CCCCCCCCCCNC(=O)[C@H](CCCCN)n3cc(C)nn3)CC2)nc(N2CCN(C(=O)CCCCCCCCCCNC(=O)[C@H](CCCN=C(N)N)n3cc(C[C@@H](C)CC)nn3)CC2)n1 23.8%
C#CCOCCOCCOCCNc1nc(N2CCN(C(=O)CCCCCCCCCCNC(=O)[C@H](CCCCN)n3cc(C[C@@H](C)CC)nn3)CC2)nc(N2CCN(C(=O)CCCCCCCCCCNC(=O)[C@H](CCCCN)n3cc(C[C@@H](C)CC)nn3)CC2)n1 20.6%
Cc1cc(C)cc(NC(=O)CN(C)S(=O)(=O)c2cccc3nsnc23)c1 -9.89%
CC(C)CCNC(=O)NC(=O)COC(=O)CCN=C1NS(=O)(=O)c2ccccc21 -10.2%
COC(=O)CCC(=O)N1CN2CN(C(=O)CCC(=O)OC)CC([N+](=O)[O-])(C2)C1 -5.21%
c1ccc(Nc2nn[nH]n2)cc1 -21.5%
CC[C@H]1OC(=O)[C@H](C)[C@@H](O[C@H]2C[C@@](C)(OC)[C@@H](O)[C@H](C)O2)[C@H](C)[C@@H](O[C@@H]2O[C@H](C)C[C@H](N(C)C)[C@H]2O)[C@](C)(OC)C[C@@H](C)C(=O)[C@H](C)[C@@H](O)[C@]1(C)O -8.63% and -8.23%
CCC(=O)O[C@@H]1CC(=O)O[C@H](C)CC=CC=C[C@@H](O)[C@H](C)C[C@H](CC=O)[C@H](O[C@H]2O[C@H](C)[C@@H](O[C@H]3C[C@@](C)(O)[C@@H](OC(=O)CC)[C@H](C)O3)[C@H](N(C)C)[C@H]2O)[C@H]1OC -22.5%
CC1CCCN(C(=O)c2ccc(S(=O)(=O)Nc3ccccc3Cl)cc2)C1 (stereo unspecified) 3.82%
Cc1ccc(CN2C(=O)CCC2C(=O)NCCN2CCN(c3cccc(Cl)c3)CC2)cc1 (stereo unspecified) -4.51%
CCOCCCNC(=O)c1ccc2c(c1)ncn2-c1ccc(C)cc1C -8.15%
NC(N)=N/N=C/c1ccc(OCc2ccc(Cl)cc2Cl)cc1 -0.84%
NC(N)=N/N=C/c1ccc(OCc2ccccc2)c(OCc2ccccc2)c1 10.4%
NC(N)=N/N=C/c1ccc(OCc2ccccc2)cc1 17.1%
COc1cc(/C=N/N=C(N)N)ccc1OCc1ccc(Cl)cc1 2.42%
CCn1ncc(Cl)c1C(=O)NC(=S)Nc1c(C)cc(C)cc1[N+](=O)[O-] 8.05%
CC(=O)c1cccc(NC(=O)CCCNC(=O)c2ccc(Cl)cc2)c1 0.5%
O=C(O)[C@@H]1CSC2c3ccccc3C(=O)N21 (stereo partly specified) -0.36%
CSCC[C@H](NC(=O)Nc1ccc(Oc2ccccc2)cc1)C(=O)O 0.47%
COC(=O)CSc1nc(N)c(C#N)c(CC(C)C)c1C#N -5.81%
Cc1ccc(NS(=O)(=O)c2ccc3c(c2)NC(=O)CCS3)cc1F 4.54%
COc1ccc(NC(=O)C/C(C)=N/NC(=O)c2cccs2)c([N+](=O)[O-])c1 6.98%
COc1ccccc1NC(c1cccnc1)c1ccc2cccnc2c1O (stereo unspecified) 24.8%
Cc1ccc2ccc(C(Nc3ccccn3)c3ccccc3)c(O)c2n1 (stereo unspecified) 26.2%
Oc1c(C(Nc2cccc(C(F)(F)F)c2)c2cccnc2)ccc2cccnc12 (stereo unspecified) 69.6%
Oc1ccccc1C(Nc1nccs1)c1ccc2cccnc2c1O (stereo unspecified) 1.53%
